High-throughput results: PubChem BioAssay, National Center for Advancing Translational Sciences (NCATS)
The list is not random: actives were taken first. Their share in the collection is about 11%.
NPR1 antag – human Npr1 receptor antagonism; P16066; HEK293 hNpr1 GloSensor cGMP, ANP-stimulated luminescence; Potency, µM (top dose mostly 46.3 µM), without a hit: at the top dose activity change, negative = inhibition, actives largely listed as inhibitors; hit rate 1.6% among 76,000; calls by dose curve; further: on the % scale 0 is the no-effect control and ±100 the full control effect; nearly all actives have a fitted effect of over 60% in size
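Compound pre-incubated 30 min at room temperature on GloSensor-loaded HEK293 cells stably carrying hNpr1 and the pGS-40F cGMP biosensor. Stimulation uses hNppA at 0.1 nM final; luminescence is taken at baseline and 20 min post-agonist.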
NIH3T3 tox – kills NIH 3T3 cells; NIH 3T3 viability, CellTiter-Glo ATP luminescence, 48-72 h; Potency, µM (top dose mostly 96.7 µM), without a hit: at the highest dose activity change, negative = cytotoxicity, actives largely listed as inhibitors; hit rate 4.3% among 94,000; AID 1345082; further: on the % scale 0 is the no-effect control and ±100 the full control effect; nearly all actives have a fitted effect of over 55% in size
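First NIH 3T3 cells are plated at 400 cells/well; next compound is pinned in; then plates incubate 48 or 72 hr at 37 °C; finally CellTiter-Glo is added and luminescence read after 10 min.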
Luciferase inh – blocks purified firefly luciferase enzyme activity; purified P. pyralis luciferase, luminescence, biochemical; Potency, µM (series often up to 115 µM), hits mostly inhibitors; P08659; hit rate 2.5% among 76,000; further: on the % scale 0 is the no-effect control and ±100 the full control effect; nearly all actives have a fitted effect of over 65% in size
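Biochemical qHTS: compound (6-point titration) added to 10uM D-luciferin plus 10uM ATP in Tris acetate pH 7.5 buffer with Mg, Tween-20 and BSA, then purified enzyme at 10nM; light output imaged.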
HEK293 tox – cytotoxic compounds in HEK 293 cells; HEK 293 viability, ATP luminescence (CellTiter-Glo), 48-72 h; Potency, µM (titrated, usually from 115 µM), for the others: at the highest dose activity change, negative = cytotoxicity, hits mostly inhibitors; hit rate 6.6% among 94,000; AID 1345083; further: on the % scale 0 is the no-effect control and ±100 the full control effect; nearly all actives have a fitted effect of over 60% in size
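Cells seeded first (HEK 293, 250 cells/well), then compound added by pintool. Incubation ran 48 or 72 hr at 37 degree Celsius. CellTiter-Glo was added and luminescence imaged after 10 min at room temperature.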
Npr1 antag conf – confirmation of human Npr1 natriuretic peptide receptor antagonists | Potency, µM (top dose mostly 57.6 µM), for the others: top-dose activity change, negative = inhibition, hits mostly inhibitors | HEK293 hNpr1 cGMP GloSensor luminescence, ANP-stimulated | shares compounds with NPR1 antag | hit rate 76% among 1,400; calls by dose curve; further: nearly all actives have a fitted effect of over 70% in size
NPR2 antag – selectivity test of Npr1 antagonists against human Npr2; AID 1347046; shares compounds with NPR1 antag; hit rate 67% among 1,400; HEK293 hNpr2 GloSensor cGMP luminescence, CNP-stimulated; Potency, µM (top dose mostly 57.6 µM), inactives show top-dose activity change, negative = inhibition, usual class: inhibitors; calls by dose curve; further: nearly all actives have a fitted effect of over 70% in size
Target sequence (P20594 whole entry, looked up): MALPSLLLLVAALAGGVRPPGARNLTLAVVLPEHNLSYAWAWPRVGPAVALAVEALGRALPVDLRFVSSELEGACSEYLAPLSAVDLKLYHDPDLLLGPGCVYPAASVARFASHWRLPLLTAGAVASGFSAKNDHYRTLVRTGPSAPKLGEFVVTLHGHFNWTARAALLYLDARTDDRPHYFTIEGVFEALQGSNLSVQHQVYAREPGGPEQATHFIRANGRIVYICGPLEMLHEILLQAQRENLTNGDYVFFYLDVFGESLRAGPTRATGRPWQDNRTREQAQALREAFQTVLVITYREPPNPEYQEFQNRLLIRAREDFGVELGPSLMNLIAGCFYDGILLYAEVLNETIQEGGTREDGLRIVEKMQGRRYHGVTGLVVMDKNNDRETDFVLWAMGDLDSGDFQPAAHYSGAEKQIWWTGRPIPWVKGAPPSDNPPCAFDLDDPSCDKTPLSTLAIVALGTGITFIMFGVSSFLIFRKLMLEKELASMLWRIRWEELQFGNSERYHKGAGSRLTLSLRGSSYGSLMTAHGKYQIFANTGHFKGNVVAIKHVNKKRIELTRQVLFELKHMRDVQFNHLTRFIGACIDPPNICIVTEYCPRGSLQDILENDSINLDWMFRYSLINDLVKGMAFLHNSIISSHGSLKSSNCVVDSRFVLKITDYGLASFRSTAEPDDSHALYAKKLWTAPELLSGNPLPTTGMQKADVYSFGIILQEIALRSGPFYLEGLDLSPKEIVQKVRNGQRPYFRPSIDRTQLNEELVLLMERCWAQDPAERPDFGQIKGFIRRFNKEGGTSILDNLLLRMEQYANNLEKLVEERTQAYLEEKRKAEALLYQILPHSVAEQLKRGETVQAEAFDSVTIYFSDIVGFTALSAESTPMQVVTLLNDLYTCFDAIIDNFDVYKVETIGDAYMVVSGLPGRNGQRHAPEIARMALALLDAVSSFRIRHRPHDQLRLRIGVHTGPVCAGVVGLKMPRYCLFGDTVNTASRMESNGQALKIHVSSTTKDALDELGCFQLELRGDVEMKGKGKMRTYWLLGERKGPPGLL
FLuc counter – FLuc enzyme inhibition, Npr1 counter-screen; shares compounds with NPR1 antag; purified FLuc enzyme, luminescence, Km substrate; Potency, µM (top dose mostly 57.6 µM), for the others: at the top dose activity change, negative = inhibition, hits mostly inhibitors; hit rate 0.7% among 1,400; AID 1347047; further: 0% is about no effect
GloSensor cGMP – counter-screen for Npr1 antagonists: GloSensor control cell line; shares compounds with NPR1 antag; HEK293 GloSensor cGMP, SNP-stimulated, luminescence; Potency, µM (top dose mostly 57.6 µM), for the others: at the top dose activity change, negative = inhibition, actives largely listed as inhibitors; hit rate 69% among 1,400; AID 1347051; calls by dose curve; further: on the % scale 0 is the no-effect control and ±100 the full control effect; nearly all actives have a fitted effect of over 70% in size
An asterisk follows results filed as active; i = inactive; ? = inconclusive; · = not tested or not shown; [ ] = another dose, or the depositor's remark. Unless noted, the call rests on the fitted dose curve; in most records, active means well fitted curve in the direction sought with a large enough effect; inconclusive means small, poorly fitted or top-dose-only effect, or another doubt; inactive means no such curve, though single readings can be large; an effect the other way counts as inactive or inconclusive. Potency means the concentration at half of the fitted maximal effect.

SMILES	NPR1 antag	NIH3T3 tox	Luciferase inh	HEK293 tox	Npr1 antag conf	NPR2 antag	FLuc counter	GloSensor cGMP
O=C(NCc1ccccc1Cl)c1cc2n(n1)CC(c1ccc(Cl)cc1)OC2 (stereo not drawn)	?	?	i	?	?	?	-1.6%	?
CC(C)c1noc(-c2cn(C3CCN(C(=O)c4ccc(OC(F)(F)F)cc4)C3)nn2)n1 (stereo not drawn)	14.1µM*	?	i	?	13.7µM*	19.3µM*	2.1%	15.3µM*
Cc1nnc2ccc(N3CCC(N[S+](=O)([O-])c4cccs4)CC3)nn12	·	?	·	-20.4%	·	·	·	·
Cn1ccc2c(C(=O)NCc3cccnc3)nc(-c3cccc4cc[nH]c34)cc21	?	?	i	?	?	?	-3.0%[86.2 µM]	-20.0%[86.2 µM]
O=C(NC1CCN(C(=O)c2ccc(-c3cncnc3)cc2)CC1)c1ccc(F)cc1	·	-25.5%	·	?	·	·	·	·
CN(C)c1cccc(C(=O)N2CCN(C(=O)c3nnn4c3COC(c3ccc(Cl)cc3)C4)CC2)c1 (stereo not drawn)	12.6µM*	?	i	?	24.3µM*	24.3µM*	-29.4%	24.3µM*
Cc1nn2c(c1-c1ccccc1-c1ccccc1)N(CCC(C)C)CCC2	1.58µM*	8.91µM*	i	7.94µM*	0.994µM*	1.57µM*	-13.5%[86.2 µM]	0.789µM*
CC1Oc2ccc(NS(=O)(=O)c3cccc(Cl)c3)cc2CN(Cc2ccccc2F)C1=O (stereo not drawn)	?	?	i	50.1µM*	?	-26.6%	2.9%	-6.5%
CN1C[C@@H](NC(=O)c2ccc(F)cc2)C[C@H]1c1nc(-c2ccc(Cl)cc2)no1	-2.1%[70.6 µM]	?	i	?	·	·	·	·
COc1ccc(-c2cc(N3CCN(C(=O)Cc4ccc(Br)cc4)CC3)n[nH]2)cc1	?	i	i	0.6%	·	·	·	·
COc1ccc(C(C)NC(=O)C2CCN(c3cc(C(F)(F)F)ncn3)CC2)cc1 (stereo not drawn)	15.8µM*	?	i	?	24.3µM*	27.3µM*	1.5%	21.7µM*
CC(C)Oc1ccc(CN2C[C@@H](CO)[C@H](c3ccncc3)C2)cc1	11.2µM*	-15.1%	i	39.8µM*	?	?	1.5%	27.3µM*
O=C(Cc1c[nH]c2ncc(-c3cccc(CO)c3)cc12)N1CCOCC1	-21.7%[70.6 µM]	?	i	?	·	·	·	·
O=C1NCc2ccccc2CC12CCCN2Cc1ccc(Br)cc1 (stereo not drawn)	·	?	·	?	-20.7%	-25.1%	1.7%	2.4%
Cc1ccc(C(=O)NC2CCCN(c3cc(-c4ccccc4)[nH]n3)C2)cn1 (stereo not drawn)	-10.4%	?	?	?	·	·	·	·
COc1ccc(-c2cnc3[nH]cc(CC(=O)Nc4cccc(F)c4)c3c2)cc1	-30.4%[70.6 µM]	?	i	?	·	·	·	·
COc1ccc(Nc2ccnc(N3CCC(NC(C)=O)CC3)n2)cc1	·	-20.1%	·	-9.2%	·	·	·	·
O=C(NCCCc1ccccc1)C1CCN(c2cc(C(F)(F)F)ncn2)CC1	11.2µM*	?	i	?	21.7µM*	19.3µM*	-1.0%	10.9µM*
COc1ccccc1Cn1c(=O)c(C(=O)N2CCN(C(=O)C3CC3)CC2)nc2cccnc21	·	-1.9%	·	i	·	·	·	·
O=C1N(Cc2cccnc2)C[C@H]2CN(Cc3ccc(C(F)(F)F)cc3)CCN12	10µM*	?	i	?	12.5µM*	17.7µM*	2.2%[86.2 µM]	12.5µM*
Cc1ccccc1-c1cnc2[nH]cc(CC(=O)Nc3cccnc3)c2c1	15.8µM*	?	i	?	25µM*	31.4µM*	-2.7%[86.2 µM]	22.2µM*
O=C1NCCCCCCN(C(=O)Cc2ccccc2)[C@H]2C[C@H](c3nc(Cc4ccccc4)no3)C[C@@H]12	-1.9%	?	i	?	·	·	·	·
O=C(O)CCn1ncc2cc(OCc3ccc(-c4ccncc4)cc3)ccc21	·	?	?	-7.7%[172 µM]	·	·	·	·
F[C@@H]1CN(Cc2ccc(C(F)(F)F)cc2)C[C@@H]1OCc1nc2ccccc2[nH]1	28.2µM*	?	i	79.4µM*	39.6µM*	39.6µM*	-2.1%[86.2 µM]	39.6µM*
COc1ccc(C(=O)N2CCN(c3cc(-c4cccs4)[nH]n3)CC2)c(C)c1	11.2µM*	?	i	50.1µM*	19.3µM*	19.3µM*	0.4%	15.3µM*
SMILES	NPR1 antag	NIH3T3 tox	Luciferase inh	HEK293 tox	Npr1 antag conf	NPR2 antag	FLuc counter	GloSensor cGMP
CCC(C)NC(=O)c1cc(-c2ccccc2OC)nc2c1cnn2C (stereo not drawn)	·	-26.3%	·	-14.6%	·	·	·	·
O=C(NCc1cccnc1)c1cnc2n[nH]c(-c3ccccc3)c2n1	·	·	·	·	25µM*	12.5µM*	-0.4%[86.2 µM]	10.5%[86.2 µM]
Cc1ccc(CN2CCc3nc(C4CC4)nc(-c4ccc(O)cc4)c3CC2)cc1	-1.6%	?	i	?	·	·	·	·
O=C(c1ccccc1)N1CCCC(C(=O)N2CCC(c3nc4ncccc4[nH]3)C2)C1 (stereo not drawn)	·	-3.0%	·	i	·	·	·	·
Cc1ccccc1OCC(=O)NC1CCN(c2cc(-c3ccccc3)[nH]n2)CC1	11.2µM*	?	i	25.1µM*	15.3µM*	21.7µM*	-1.7%	10.9µM*
CCN1CCN(C(=O)CNC(=O)c2cccc(-c3ccsc3)c2)CC1	·	-19.4%	·	-26.9%	·	·	·	·
Cc1ccc(C)c(N2CCN(C(=O)c3noc(-c4ccc[nH]c4=O)n3)CC2)c1	2.4%	-22.4%	i	?	·	·	·	·
COc1ccc(-c2ccccc2C(=O)NCC(F)(F)F)nn1	·	-20.4%[138 µM]	·	-13.2%[172 µM]	·	·	·	·
O=C(NCc1cccs1)C1CCCN(c2nc3ncccc3o2)C1 (stereo not drawn)	0.0%[70.6 µM]	-16.7%[138 µM]	i	-11.1%[172 µM]	·	·	·	·
